Data taken from PubChem BioAssay (NCI).
About 83,000 compounds went through this panel and 20% of them were active in at least one assay; those are over-represented in the sample as a whole.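 Treatment: one concentration, 48 hours, 96-well format. Scoring: percent growth, with anything below 10 considered active.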 Activity calls are given as the source filed them.

Tests used:
Test in all cases: NCI-60 one-dose screen, 48 h (100 = growth as untreated, 0 = no growth, -100 = all killed)
[1] = tested on: SK-MEL-2 melanoma; conditions: 10 µM
[2] = tested on: EKVX NSCLC; conditions: 10 µM
[3] = tested on: SN12C renal; conditions: 10 µM
[4] = tested on: TK-10 renal; conditions: 10 µM unless noted
[5] = tested on: ACHN renal; conditions: 10 µM
[6] = tested on: CAKI-1 renal; conditions: 10 µM
[7] = tested on: A498 renal; conditions: 10 µM
[8] = tested on: CCRF-CEM leukemia; conditions: 10 µM
[9] = tested on: MOLT-4 leukemia; conditions: 10 µM
[10] = tested on: UO-31 renal; conditions: 10 µM

Measured: growth

O=C(Cc1nc2ccc([N+](=O)[O-])cc2nc1CC(=O)c1cccnc1)c1cccnc1
inactive: [1] 113% | [2] 63.2% | [3] 56.2% | [4] 75.5% | [5] 54.1% | [6] 81.5% | [7] 86.9% | [8] 48.7% | [9] 80.8%

COc1cccc(/C=N/NC(=S)NC2CC3CCC2C3)c1O (centres undefined)
inactive: [1] 69% | [3] 57.9% | [10] 21.8% | [4] 88.3% | [5] 32.1% | [6] 38.2% | [7] 51.9% | [8] 29.1% | [9] 44.8%

CC1CC(O)C2C3(C)CCCC2(COC3=O)C12CCC1(CCOC1=O)O2 (centres undefined)
inactive: [1] 117% | [3] 113% | [10] 93.3% | [4] 114% | [5] 108% | [6] 94.7% | [7] 71% | [8] 104% | [9] 114%

c1cc2cccc3c4cccc5cccc(c(c1)c23)c54
inactive: [1] 98.7% | [2] 104% | [3] 98.6% | [4] 102% | [5] 102% | [7] 116% | [8] 103% | [9] 105%

Cc1ccc(C(=O)c2ccccc2)c(C)c1
inactive: [1] 108% | [2] 105% | [3] 99.2% | [4] 109% | [5] 103% | [6] 121% | [7] 104% | [9] 116%

Oc1ccccc1O
inactive: [1] 90.1% | [2] 109% | [3] 83.8% | [4] 80.8% | [5] 92.4% | [6] 93.9% | [7] 87.9% | [8] 27.1% | [9] 74.4%

Clc1ccc(-c2nnc(-c3cccc4ccccc34)o2)cc1
inactive: [1] 96.4% | [2] 34% | [10] 41.4% | [4] 95.3% | [5] 90% | [6] 81.6% | [9] 104%

C=C[Si](OC(C)=O)(OC(C)=O)OC(C)=O
inactive: [1] 109% | [3] 110% | [10] 79.3% | [4] 105% | [5] 97.3% | [6] 96.4% | [7] 94.2% | [8] 88% | [9] 98.3%

O=C(/C(=N/O)c1ccccc1)c1ccccc1
inactive: [1] 121% | [3] 94.6% | [10] 87.9% | [4] 108% | [5] 106% | [6] 100% | [7] 91.5% | [8] 97.9% | [9] 123%

CC(=O)Cc1ccc(-c2ccccc2)cc1
inactive: [1] 102% | [3] 86.3% | [10] 84.8% | [4] 101% | [5] 108% | [6] 104% | [7] 89% | [8] 102%

O=S(=O)(Cc1ccccc1)c1ccccc1
inactive: [1] 114% | [3] 104% | [10] 102% | [4] 102% | [5] 111% | [6] 107% | [7] 101% | [8] 105% | [9] 108%

c1ccc(/C(=N\N=C(/c2ccccc2)c2cccs2)c2cccs2)cc1
inactive: [1] 89.1% | [2] 98% | [10] 71.2% | [4] 104% | [5] 89.8% | [6] 89.9% | [7] 102% | [9] 91.9%

CCCCCCCCOC(=O)c1ccccn1
inactive: [1] 103% | [2] 107% | [3] 96.4% | [4] 102% | [5] 103% | [6] 111% | [7] 104% | [9] 116%

CCCCCCCCO
inactive: [1] 117% | [3] 97.5% | [10] 111% | [4] 110% | [5] 105% | [6] 103% | [7] 108% | [8] 108% | [9] 97.4%

CC(C)=C(NC(=O)c1ccccc1)C(=O)O
active: [8] 7.71%
inactive: [1] 98.3% | [2] 118% | [10] 101% | [4] 106% | [5] 106% | [6] 103% | [7] 90.5% | [9] 12.1%

Cc1ccc(/C=C2\SC(=S)N(c3ccc(F)cc3)C2=O)o1
inactive: [1] 96.3% | [2] 82.4% | [3] 87% | [4] 102% | [6] 54.9% | [7] 112% | [8] 89.2% | [9] 79.1%

CC(=O)C1CCCCC1
inactive: [1] 106% | [3] 97.5% | [10] 92.8% | [4] 99.5% | [5] 97.3% | [6] 90.8% | [7] 99.1%

CCNCCCCNCCCCNCCCCNCCCCNCC
inactive: [1] 97.1% | [2] 76.2% | [3] 115% | [4] 63.6% | [5] 80.4% | [6] 77.7% | [7] 129% | [8] 128% | [9] 151%

O=[N+]([O-])c1ccc(-c2noc(-c3cccs3)n2)cc1
inactive: [1] 106% | [2] 66.1% | [3] 83.5% | [4] 101% | [6] 77.8% | [7] 88.6% | [8] 93.6% | [9] 81.5%

COc1cc2nn(-c3ccccc3N)nc2cc1OC
inactive: [1] 106% | [3] 106% | [10] 87.6% | [4] 109% | [5] 109% | [6] 85.6% | [7] 82.3% | [8] 101% | [9] 98.9%

COc1ccccc1C1OC2=Nc3cc(C)c(C)cc3NC2C1=O (centres undefined)
inactive: [1] 105% | [2] 83.9% | [3] 81.2% | [4] 55.1% | [5] 16.5% | [6] 60.3% | [8] 86.8% | [9] 97.8%

CN(C)CCC(=O)c1ccc(O)cc1
inactive: [1] 107% | [2] 107% | [10] 87.2% | [4] 106% | [5] 114% | [6] 97.1% | [7] 99.4% | [8] 109% | [9] 113%

C#CC(C(C)C)N(CCO)CCCC (centres undefined)
inactive: [1] 111% | [3] 102% | [10] 96.8% | [4] 107% | [5] 100% | [6] 102% | [7] 88.8% | [8] 95.6%

COc1ccc(-c2cc(-c3cc(-c4ccc(OC)cc4)nc(N)n3)nc(N)n2)cc1
inactive: [1] 115% | [2] 92.1% | [3] 93.8% | [4] 102% | [6] 91.9% | [7] 94.1% | [8] 76.7% | [9] 112%

CC1(C(N)=O)CCC(C(=O)O)C1(C)C (centres undefined)
inactive: [1] 104% | [3] 89.1% | [10] 85.9% | [4] 97.7% | [5] 102% | [6] 99% | [7] 106% | [8] 104% | [9] 123%

CC(C)C1CCCCC1O (centres undefined)
inactive: [1] 107% | [2] 81.9% | [3] 102% | [4] 110% | [6] 101% | [7] 97.2% | [8] 99.3% | [9] 148%
